Experimental data reported in PubChem BioAssay AID485314 (National Center for Advancing Translational Sciences (NCATS), 2010).
The whole screen tested about 340,000 compounds, of which about 4,500 (1.3%) were called active. Entries that show only a call come without a potency. Not shown: some 5% with an inconclusive outcome. Calls follow the shape of the dose curve; as a rule, active = well fitted inhibition curve with a large enough effect; inconclusive = small, poorly fitted or top-dose-only effect, or another doubt; inactive = no such curve, though single readings can be large or run the other way. The sample as a whole holds a higher share of actives than the screen did.

Molecular target: DNA polymerase beta (Homo sapiens) (UniProt P06746)
Experiment: qHTS Assay for Inhibitors of DNA Polymerase Beta
Conditions: Pol beta primer extension/strand displacement, fluorescence kinetic; series mostly up to 114 µM
Excerpt: The base excision repair system in human cells is a target for therapeutic modulation of the response to irradiation treatment and DNA-damaging drugs. A key enzyme in this system is the bi-functional DNA polymerase known as DNA polymerase Beta (Pol Beta). The following is a homogeneous kinetic assay to study the primer extension and strand-displacement reaction catalyzed by pol beta.
A stepwise description of the 1536-well assay is shown in next Table. Three microliters of reagents (buffer in column 3 and 4 as negative control and 10 nM Pol beta in columns 1, 2, and 5-48) was dispensed into 1,536-well black solid-bottomed plate. Compounds (23 nL) were transferred via Kalypsys pin tool equipped with 1536-pin array (10 nL slotted pins, V&P Scientific, San Diego, CA). The plates were incubated for 15 min at room temperature, and 1 uL substrate (50 nM final concentration) were added to start the reaction and immediately read at 0 min read on Viewlux reader. The plate were further incubated for 10 min at room temperature, and then read on Viewlux again. Throughout the screen, reagent bottle and all liquid lines were chilled and made light-tight to minimize reagent degradation. All screening operations were performed on a fully integrated robotic system (Kalypsys, San Diego, CA) containing one RX-130 and two RX-90 anthropomorphic robotic arms (Staubli, Duncan, SC). Library plates were screened starting from the lowest and proceeding to the highest concentration, and a double-dipping step of the highest concentration was required to access higher concentrations of compounds. Vehicle-only plates, with DMSO being pin-transferred to the entire column 5-48 compound area, were inserted uniformly at the beginning and the end of each library in order to monitor for and record any shifts in the background, which can be affected by reagent dispensers or loss in enzyme activity overtime. Screening data were corrected, normalized, and concentration-effect relationships were derived by using publicly-available curve fitting algorithms developed in-house (http://ncgc.nih.gov/pub/openhts). A four parameter Hill equation was fitted to the concentration-response data by minimizing the residual error between the modeled and observed responses.
Potency is read from the fitted curve at half-maximal effect.

SMILES	Potency
CCN1CCN(c2nc3c(c(=O)[nH]2)CCC3)CC1	inactive
Cc1nc2ccccc2c(=O)n1-c1ccc(Cl)cc1Cl	inactive
COc1ccc(CN2C(=O)NC(=O)/C(=C\c3ccc(OC)c(OC)c3OC)C2=O)cc1	inactive
COc1ccccc1N=Nc1c(O)[nH]c(=S)[nH]c1=O	inactive
OC(Cn1c2ccccc2c2ccccc21)C[n+]1ccccc1 (stereo not given)	inactive
CCOc1ccc(-c2cc(C)n3nc(C(=O)Nc4ccc(C)c(C)c4)cc3n2)cc1	8.91 µM (active)
O=C(CN1CCCC1=O)NCCc1ccccc1	inactive
CCN(CC)C(=O)c1ccc(NC(=O)c2sccc2-c2ccccc2)cc1	inactive
COc1ccc2c3c1O[C@H]1C[C@@H](O)C=C[C@@]31CCN(C)C2	inactive
COc1ccccc1N=C1SCCCN1C	inactive
CCOCCc1c(O)[nH]c(=S)[nH]c1=O	35.5 µM (active)
Cc1c(C(=O)O)cccc1-n1c(C)cc(/C=C2\C(=O)NC(=O)N(c3ccc4c(c3)OCO4)C2=O)c1C	11.2 µM (active)
CN(C)c1ccc(/C=C2\CC3C4CC=C5CC(O)CCC5(C)C4CCC3(C)C2=O)cc1 (stereo not given)	inactive
NCCc1c[nH]c2ccc(O)cc12	inactive
COc1ccccc1N1CCN(C(CNC(=O)Oc2ccccc2)c2cccnc2)CC1 (stereo not given)	inactive
O=C(OCC1O[C@@H](OC(=O)c2cc(O)c(O)c(O)c2)[C@@H](OC(=O)c2cc(O)c(O)c(O)c2)[C@@H](OC(=O)c2cc(O)c(O)c(O)c2)[C@@H]1OC(=O)c1cc(O)c(O)c(O)c1)c1cc(O)c(O)c(O)c1 (stereo not given in full)	0.158 µM (active)
Cc1cccc(Cn2cccc(C(=O)Nc3ccc4c(c3)OCCO4)c2=O)c1	inactive
Cc1ccc(-c2nn(CCC#N)cc2C(=O)O)cc1C	inactive
O=C1CC(=O)N(Cc2ccccc2)C(=O)N1CCCCCCN1C(=O)CC(=O)N(Cc2ccccc2)C1=O	28.2 µM (active)
COc1cccc(N2C(=O)NC(=O)/C(=C\c3cn(C)c4ccccc34)C2=O)c1	inactive

SMILES	Potency
Cc1ccccc1N1C(=O)NC(=O)/C(=C\c2cc(C)n(C)c2C)C1=O	inactive
COc1ccc(N2C(=O)/C(=C/c3ccco3)C(=O)NC2=S)cc1	2.82 µM (active)
Cc1cccc(N2C(=O)NC(=O)/C(=C\c3cnn(-c4ccccc4)c3)C2=O)c1	39.8 µM (active)
Cc1cc(C=C2C(=O)NC(=O)NC2=O)c(C)n1-c1ccncc1	inactive
C=CCN1CCC23c4c5ccc(O)c4O[C@H]2C(=O)CC[C@@]3(O)C1C5 (stereo not given in full)	inactive
CCOC(=O)c1ncn2c1[C@@H]1CCCN1C(=O)c1cc(OC)ccc1-2	inactive
O=C1NC(=O)N(c2ccc(F)cc2)C(=O)/C1=C/c1ccc2c(c1)CCCN2Cc1ccccc1	inactive
O=C1NC(=O)N(Cc2ccco2)C(=O)/C1=C\c1cccn1CCOc1ccccc1	inactive
Cc1cc(/C=C2/C(=O)NC(=O)N(Cc3ccco3)C2=O)c(C)n1-c1ccc(C(=O)O)cc1	17.8 µM (active)
CC(C)(C)c1ccc(CN2C(=O)CN=C(c3ccccc3)c3ccccc32)cc1	inactive
O=Cc1cn(Cc2ccc(F)cc2Cl)c2ccccc12	inactive
C[N+]12CN3CN(CN(C3)C1)C2	inactive
Cc1nnc(NC(=O)c2cccn(Cc3cccc(F)c3)c2=O)s1	inactive
N[C@@H](Cc1c[nH]c2ccccc12)c1nnc(SCc2c(F)cccc2Cl)o1	inactive
CCCCN1C2CCC1CC(OC(c1ccc(F)cc1)c1ccc(F)cc1)C2 (stereo not given)	inactive
O=C1NC(=O)N(c2ccccc2)C(=O)/C1=C/c1ccc([N+](=O)[O-])s1	inactive
Cc1ccc(NC(=O)N(Cc2ccc3c(c2)OCO3)C2CCN(Cc3ccccc3)CC2)cc1F	inactive
Cc1ccc(-n2c(/C=C/c3cccc(C(F)(F)F)c3)nc3ccccc3c2=O)cc1	inactive
Cc1cc2ccccn2c1C(C[N+](=O)[O-])c1c(F)cccc1Cl (stereo not given)	inactive
C=CCN(CC=C)C(=O)Nc1ccc(OCC)cc1	inactive
